In PubChem BioAssay (EPA / NIEHS) one finds outcome and AC50 data, which are given here for 21 compounds.

The nature of test [1]: CCTE_Padilla_ZF_144hpf_TERATOSCORE: (Legacy) CCTE's 144 Hour Post-fertilization zebrafish Assay Teratoscore, Padilla Lab (AID 2283679; active = hit-call score of the fitted dose curve at least 0.9, where 1 is the maximum; inactive = score below 0.9;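 for AC50: zebrafish embryos with chorions exposed by immersion from 6-8 hpf to 5 dpf with daily renewal; teratogenicity score from eye scoring of death hatching and malformations at 144 hpf; higher score means more developmental defects relative to DMSO baseline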). An outline of the steps: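 Larvae scored by eye at 144 hpf for death, hatching and malformations after a day in clean Hanks'. Before that, daily-renewed exposure at 80 uM (0.4% DMSO, 26C) from roughly 6-8 hpf through 5 dpf, 4 embryos per chemical.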

The nature of test [2]: STM_H9_CystineISnorm_perc: Stemina devTOX quickPredict H9 human embryonic stem cell (hESC)-based Assay for Cystine (CYSS) Metabolite Biomarker, Normalized (AID 2283713; active = hit-call score of the fitted dose curve at least 0.9, where 1 is the maximum; inactive = score below 0.9). An outline of the steps: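 H9 hESC, pluripotent; compound 72h, re-dosed q24h with medium change. Last-24h medium → 40% acetonitrile deproteinization → UPLC-HRMS. CYSS area / C13-CYSS standard, then % of 0.1% DMSO median.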

Test [3] can be described thus: Tanguay_ZF_120hpf_ActivityScore_legacy: (Legacy) Oregon State University Tanguay Lab 120 Hour Post-fertilization zebrafish Assay Score for Activity (AID 2283742).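 For AC50: dechorionated Tropical 5D wild-type zebrafish embryos held singly per well; static exposure from 6 hpf until 120 hpf at 28 °C.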 An outline of the steps:
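Embryos are staged, enzymatically dechorionated at 4 hpf, placed individually at 6 hpf, then held in test chemical (0.64% DMSO) at 28C until 120 hpf. Mortality and malformations are scored by brightfield, with non-mortality endpoints skipped for dead embryos.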

Test [4] has as its system zebrafish Androgen Receptor (AR), gene 100005148. Put plainly: ATG_zfAR_XSP1: Attagene TRANS-FACTORIAL Multi-Species (XSP1) HepG2 Assay for zebrafish Androgen Receptor (AR) (AID 2283771). An outline of the steps:
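HepG2 cells were transiently transfected with a zebrafish AR-GAL4 reporter system and partially stimulated with 3 nM 6-alpha-fluorotestosterone. Reporter mRNA was measured after 24 h dosing by RT-PCR with capillary electrophoresis, and gain-of-signal was fitted relative to DMSO.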

The nature of test [5]: ArunA_Migration_hNC: ArunA Biomedical's Oris Neural Crest (hNC) Cell Migration Assay (AID 2283755). An outline of the steps:
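Human H9-derived neural crest stem cells, 60,000/well on Matrigel, 16 h at 37C, then 72 h chemical exposure after seeding-stopper removal. Migration into detection zone read as calcein-AM fluorescence (ex494/em517), relative to DMSO.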

A short description of test [6]: ArunA_NOG_NucleusCount: ArunA Biomedical's Neurite Outgrowth (NOG) Assay for Nucleus Count (AID 2283756). An outline of the steps: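 Human H9-derived differentiated neurons were exposed for 48 h right after seeding. Hoechst-stained nuclei gated by size and intensity were counted by automated high-content imaging as viable neurons. Loss of signal vs DMSO.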
Test [7] is described as follows: ArunA_NOG_NeuriteLength: ArunA Biomedical's Neurite Outgrowth (NOG) Assay for Neurite Length (AID 2283757). An outline of the steps:
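Differentiated human H9-derived neurons were exposed for 48 h from seeding, then stained with Hoechst and βIII-tubulin. Automated high-content imaging gave total neurite length per valid neuron, counting processes >10 um. Loss of signal was scored versus DMSO.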

The nature of test [8]: ArunA_NOG_NeuritesPerNeuron: ArunA Biomedical's Neurite Outgrowth (NOG) Assay for Neurites Per Neuron (AID 2283758). The method in brief:
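Differentiated human H9-derived neurons exposed to chemicals for 48 h from seeding, then stained with Hoechst and βIII-tubulin/DyLight 488. Automated imaging counted neurites (processes >10 um) per valid neuron; loss of signal versus DMSO scored.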

The nature of test [9]: ArunA_NOG_BranchPointsPerNeurite: ArunA Biomedical's Neurite Outgrowth (NOG) Assay for Branch Points Per Neurite (AID 2283759). The method in brief:
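Automated image analysis traced neurites (processes >10 um) from valid cell bodies after Hoechst and βIII-tubulin staining. hNN cells from H9 embryonic stem cells, 48 h exposure. Fitted bidirectionally against DMSO.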

A short description of test [10]: ArunA_CellTiter_hNC: Viability Assessment in the ArunA Biomedical's Oris Neural Crest (hNC) Cell Migration Assay (AID 2283752). An outline of the steps:
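Cell titer was measured with the CellTiter Aqueous One reagent after 72 h of chemical dosing. Cells were H9-derived embryonic neural crest stem cells seeded on Matrigel, 60,000 per well, and given 16 h at 37C beforehand.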

Test [11] is described as follows: Tanguay_ZF_120hpf_TR_legacy: (Legacy) Oregon State University Tanguay Lab 120 Hour Post-fertilization zebrafish Assay for Touch Response (AID 2283667). The method in brief: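 5D WT embryos; static exposure to 120 hpf, 28C, sealed/dark; DMSO 0.64% v/v final. TR scored present/absent; dead embryos excluded. Pos ctrl 5uM trimethyltin chloride.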
Test [12] can be described thus: ArunA_CellTiter_hNP: Viability Assessment in the ArunA Biomedical's Oris Neural Crest (hNC) Cell Migration Assay (AID 2283753). The method in brief:
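H9-derived hNP1 neuroprogenitors, 60,000/well on Matrigel, cultured 16 h, then 72 h chemical exposure in test medium. Cell titer via CellTiter Aqueous One; positive-direction fit vs DMSO.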

Test [13] in a line: ArunA_Migration_hNP: ArunA Biomedical's Oris Neuroprogenitor (hNP) Cell Migration Assay (AID 2283754). The method in brief:
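Human H9-derived hNP1 neuroprogenitors on Matrigel with LIF/bFGF, plated around seeding stoppers for 16 h at 37C; stoppers removed at start of 72 h chemical exposure. Calcein-AM staining, fluorescence 494/517 nm in detection zone; loss-of-signal vs DMSO; cytochalasin D control.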

Structures are written as SMILES. Results filed as inconclusive are left out. Activity calls are given as the source filed them. Rule for the calls, unless noted: active = hit-call score of the fitted dose curve at least 0.9, where 1 is the maximum; inconclusive = response in the unintended direction; inactive = score below 0.9.

In the case of `O=c1[nH]cnc2c1ncn2[C@H]1CC[C@@H](CO)O1`, the compound was classed as inactive in test [1], in test [2] and in test [3].

For the compound `OCC(CO)(CO)CO`, the outcome in test [1] and in [3] was inactive.

As usually defined, the AC50 is the concentration at which the activity in the assay is half-maximal. `Nc1ccn([C@@H]2O[C@H](CO)[C@@H](O)[C@@H]2O)c(=O)n1`: the half-maximal activity concentration (AC50) in test [2] was 0.142 µM (active). Besides, the compound was classed as inactive in test [3].

As for `CC(C)C(=O)Nc1ccc([N+](=O)[O-])c(C(F)(F)F)c1`, the concentration at half-maximal activity (AC50) in [1] was 14.2 µM (active); in test [2], 31.6 µM (active). Besides, the call in test [3] and in test [4] was inactive.

As to `CC(C)c1nnc2ccc(-c3ocnc3-c3cc(F)ccc3F)cn12`, the concentration at half-maximal activity (AC50) in test [1] was 61.9 µM (active). In test [3], the result was inactive.

With `OCCNCCO`, the AC50 in test [2] was 22.2 µM (active); in [6], 21.3 µM (active); in test [7], 24.8 µM (active); in [8] it was 20.2 µM (active); in test [9] it was 15.4 µM (active). In addition, the compound was called inactive in [3] and in test [5].

With `CCCOc1ccc(S(=O)(=O)N2CCN(CC)CC2)cc1-c1nc2c(CC)n(Cc3ccccn3)nc2c(=O)[nH]1`, the compound was classed as inactive in test [3].

For the compound `CCCCCCCCCC`, the result in [2], in test [3], in test [10], in test [5] and in [6] was inactive.

Take `COc1cc(C(C)C)c2c(c1)S(=O)(=O)N(COc1cc(=O)n3cccc(OCCN4CCCCC4)c3n1)C2=O`: the values for the half-maximal activity concentration (AC50) in test [1] and in [3] were 15.5 µM (active) and 7.72 µM (active), respectively.

With `OC[C@H]1O[C@@H]2O[C@H]3[C@H](O)[C@@H](O)[C@@H](O[C@H]4[C@H](O)[C@@H](O)[C@@H](O[C@H]5[C@H](O)[C@@H](O)[C@@H](O[C@H]6[C@H](O)[C@@H](O)[C@@H](O[C@H]7[C@H](O)[C@@H](O)[C@@H](O[C@H]1[C@H](O)[C@H]2O)O[C@@H]7CO)O[C@@H]6CO)O[C@@H]5CO)O[C@@H]4CO)O[C@@H]3CO`, the compound was called inactive in [11] and in test [3].

Regarding `C=CN1CCCC1=O`, in test [3], the outcome was inactive.

On to `Cc1ncc([C@@H](CCCCCCc2ccc3c(n2)NCCC3)CC(=O)O)cn1`, for which the AC50 in test [2] was 0.0101 µM (active). Further, the result in test [3] was inactive.

Regarding `OCc1ccccc1`, the compound was called inactive in test [1] and in test [3].

`c1ccc2c(c1)-c1cccc3c1c-2cc1ccccc13`: the outcome in test [3] was inactive.

On to `CCc1cccc(CC)c1N`, for which, in test [3], the result was inactive.

As to `c1ccc(C(O[C@@H]2CCCN(CCc3ccc4c(c3)OCO4)C2)c2ccccc2)cc1`, the figures for the AC50 in [1] and in [3] were 2.1 µM (active) and 36.3 µM (active), respectively.

As for `O=C(O)c1ccc2c(c1)nc(C(=O)NC1CCN(C3CC3)CC1)n2Cc1cc(-c2ccc(Cl)s2)on1`, in test [3], the compound was called inactive.

For the compound `CCOC(N)=O`, in test [3], the outcome was inactive.

With `OC(CCl)CCl`, the result in test [3] was inactive.

In the case of `CCN(CC)C(=S)SSC(=S)N(CC)CC`, the AC50 in test [1] was 0.183 µM (active); in test [2] it was 0.682 µM (active); in [3], 0.831 µM (active); in test [10], 8.19 µM (active); in [12], 7.2 µM (active); in [13], 0.405 µM (active). Besides, the concentration at half-maximal activity (AC50) is 8.55 µM (active) in test [5], 18.4 µM (active) in test [6], 15.5 µM (active) in [7] and 14.5 µM (active) in test [8].

As to `CCCCN1C(=O)[C@@H]([C@H](O)C2CCCCC2)NC(=O)C12CCN(Cc1ccc(Oc3ccc(C(=O)O)cc3)cc1)CC2`, in [2], the AC50 is 2.26 µM (active). The compound was classed as inactive in test [3].
